Test results from ChEMBL document CHEMBL3988442, “University of Dundee, Small-Polar-MMV Screening Library” (2021).

Each compound was assayed against AMP-activated protein kinase, AMPK (Homo sapiens) (UniProt P54646+O43741+P54619+Q9UGJ0+Q9Y478+Q13131+Q9UGI9) (assay: AMP-dependent Kinase enzyme assay. An in vitro enzyme assay that detects ADP turnover that is directly proportional to AMPK activity. This uses naive AMPK that is activated during the assay with MK-8722). Conditions: 30 µM.
Type: functional
Set-up: scale not given: direction of the effect not stated beside the values

| SMILES | Percent Effect |
| --- | --- |
| CN(CCCO)C(=O)c1cc(COc2ccc3c(c2)CCCC3)on1 | -1.01% |
| CN1CC(C(=O)NCCc2ccc3c(c2)OCO3)CC1=O (centres undefined) | 3.69% |
| CC(C)c1nnc(NC(=O)Cc2csc(-c3nnc[nH]3)n2)s1 | 6.49% |
| CN(C)c1ccc(C(=O)Nc2ccn(CCc3ccncc3)n2)cc1 | 10.3% |
| Cc1csc(N2CCN(Cc3ccccn3)CC2)n1 | -1.61% |
| Cc1c(C(=O)N(C)c2ccccc2)cccc1N(C)S(C)(=O)=O | 12% |
| Cc1ccc2[nH]c(CNC(=O)C3CC4(CCNCC4)CN3C)nc2c1C (centres undefined) | -16.1% |
| O=C(NCCS(=O)(=O)N1CCN(c2ncccn2)CC1)c1ccccc1 | -4.77% |
| Cc1ccc(C)n1-c1ccsc1C(=O)NCC(=O)N1CCCC1 | 2.6% |
| CCC(C)Oc1ccc(CNCCNC(C)=O)cc1OC (centres undefined) | 2.89% |
| Clc1ccc(N2CCC(OCC3CCCCO3)CC2)nc1 (centres undefined) | 3.4% |
| CC(C)N(CC(N)=O)C(=O)CCC(=O)c1ccc(F)cc1F | -2.63% |
| OCC1(CCOc2ccccc2)CCN(c2ccc(Cl)cn2)CC1 | -2.64% |
| CNC(=O)c1ccc(C2CN(c3cc(C)nc(N)n3)CCO2)nc1 (centres undefined) | -3.96% |
| CN(CC1(CO)CCCC1)c1nc2c(c(=O)[nH]1)Cc1ccccc1OC2 | 6.29% |
| CC1(c2ncc(CN3CCOCC3)cn2)CCCCO1 (centres undefined) | 9.84% |
| CN(Cc1nncn1C)C(=O)c1cc(COc2ccccc2F)[nH]n1 | -9.05% |
| N#Cc1cccc(N2CCC(CO)(CCOc3ccccc3)CC2)n1 | 3.85% |
| CCc1ccccc1Nc1noc2c1CN(C(=O)c1ccn(C)n1)CC2 | -1.29% |
| CC(C)c1noc(C(C)N2CCN(Cc3noc(C4CC4)n3)CC2)n1 (centres undefined) | -0.511% |

| SMILES | Percent Effect |
| --- | --- |
| Cc1cc(C(=O)N2CCNC(=O)C2)c(C)n1Cc1ccccn1 | -10.9% |
| CCOc1ccc(Cl)cc1CCNC(=O)Cn1ccccc1=O | 16.7% |
| CCc1ccsc1C(=O)NC(C#N)CC (centres undefined) | 2.87% |
| CCSc1cccc(NCc2cccnc2)c1 | -1.67% |
| COc1ccc(C(=O)N2C[C@@H](O)[C@H](NCc3ncccc3C)C2)cc1 | -3.45% |
| CCn1nc(C)cc1C(=O)N1C[C@@H](CN(C)C)[C@@H](CO)C1 | 0.455% |
| Cc1cccc(C(=O)N2CC(=O)N(c3ccccc3Cl)CC2C)n1 (centres undefined) | 20.1% |
| CN(CCCO)C(=O)c1ccc2c(c1)nc(N1CC[C@H](O)C1)n2C | 6.47% |
| CCc1oc(C(=O)N[C@@H]2c3ccccc3C[C@@H]2O)cc1C | -3% |
| COc1ccc(CN2C[C@@H]3CC[C@H](C2)N(S(C)(=O)=O)C3)cc1 | 12.6% |
| CNC(=O)C(c1cccc(Cl)c1)C(C)C (centres undefined) | -6.65% |
| CCC1c2ccccc2CCN1CCCS(C)(=O)=O (centres undefined) | -1.94% |
| CN(CCc1ccccc1)Cc1c(C2CCOCC2)[nH]c2ncccc12 | 11.1% |
| Cc1cc(Br)ccc1C(=O)Nc1c(C(N)=O)n[nH]c1C | 1.52% |
| NC(=O)C(NC1CCN(CC2CCCCC2)CC1)c1ccc(F)cc1 (centres undefined) | -4.02% |
| CCNC(=O)c1ccc(NC2CCOC3(CCCCC3)C2)nn1 (centres undefined) | 3.88% |
| CCCN1CCN(S(=O)(=O)c2ccccc2OC)[C@H]2CS(=O)(=O)C[C@H]21 | 2.61% |
| CCOc1ccc(CN2CCOCC2c2[nH]ncc2C)cc1CO (centres undefined) | 22.7% |
| COc1cccc(CCC(=O)Nc2c(C)nn(C)c2C)c1OC | 15.8% |
